This passage reports PBM binding z-score results from the supplement of paper PMC6555819.

This test deals with LXRb:RXRa (NR concentration 270 nM, RXRa partner concentration 90 nM). Description: PBM binding z-score (relative to random genomic background probes); higher = stronger binding; sequences stand for … in GC…GCGATTGACAGCGTAGAATGAAGG
The procedure, abridged:
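Ligand-free nuclear receptor dimers were applied to custom Agilent 4×180K protein-binding microarrays whose double-stranded probes carried direct-repeat seeds, single-nucleotide variants, half-site ablations and random human genomic background sequences in 34-nt variable regions. Incubation lasted 1 h. Binding z-scores were computed against the random background probes from regression-normalized fluorescence.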
In turn, TCTTGTAGATGAATAGAGGTTAAGAAAGTGCGCT displayed a PBM binding z-score of 1.98.

On to AGAATTAGGTTACCAAAGATCAGGGAAACGCTTG, for which the PBM binding z-score stood at 1.15.

ATCTCTAAGTAAAGTTCAGTGAAAGATCGATAGA came in with a PBM binding z-score of 1.23.

Sequence AATAGAGGGTCACTAGGCCAGAGTAGGTACGAAT yielded a PBM binding z-score of 2.81.

As for AGAACGAGGGCACGCTGATTTGATAGCAGAGTAG, the PBM binding z-score was 0.172.

GGAACGAGGGCAAGTTGATGGCAGAGTTTGATGG showed a PBM binding z-score of -0.0137.

In turn, CCTAGTTGGTCAATGTCACACACGCTATAGGTAC showed a PBM binding z-score of 1.1.

TCATTTAGGTAATACAGGTGAAAGTCGGCATCTA displayed a PBM binding z-score of 1.47.

In turn, CCTTACGGGTTACTGACAGGTTATAGCATTTGGA gave a PBM binding z-score of 1.34.

In the case of ACTATTCGTTGACTTAGGGCAACCGATACGACGC, the PBM binding z-score came to 0.263.

For ACCTCTAGGTAAGACTCAGTTCAGTGAAGAACGC, the PBM binding z-score is -0.301.

On to CGTCCAAGGTCAATGCTAGGTCAGTGAAAGCATT, for which the PBM binding z-score worked out at 3.98.

For ACTATTAGTTGAGACGAGGGCAACCGCTAGGTTG, the PBM binding z-score is 0.0826.

TCTTGTAGATCAAAAGAGGTTAAGAAAGTGCGCT: the PBM binding z-score was determined as 1.66.

As for CGAACGAGGGCATGAGTTGAGAGCAAATGCCGAT, the PBM binding z-score is 0.203.

GCTATTAGTTGAAAGGGCAACCAAATGATTCTCG returned a PBM binding z-score of 0.946.

Turning to CAAACTAGGTCAAAGGTCAAAGGCGAGCCAACCA, the PBM binding z-score worked out at 7.14.

Sequence GCTTGTAGATCAACGTTAAGAAAGACTAAGCTAA registered a PBM binding z-score of -0.448.
